# Inconclusive results are not listed. Where a call stands in place of a potency, no number is given. The source made the active and inactive calls. Unless noted, calls come from the whole dose curve; as a rule, active = well fitted curve in the direction sought with a large enough effect; inconclusive = small, poorly fitted or top-dose-only effect, or another doubt; inactive = no such curve, though single readings can be large; an effect the other way counts as inactive or inconclusive.
# Columns and labels:
# [1] = qHTS profiling for inhibitors of Plasmodium falciparum proliferation (AID 504749); note: nearly all actives have a fitted effect of over 60% in size; conditions: P. falciparum in erythrocytes, SYBR Green DNA, 72 h, at 28.7 µM (top of the series)
# Procedure, shortened: (§1)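 Each compound contacts P. falciparum-infected red blood cells for 72 h at 37 C; lysis buffer (Tris, EDTA, saponin, Triton X, SYBR Green I) is added and fluorescence measured next morning; values normalized to controls.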
# [2] = system: 3D7; experiment: as above; conditions: P. falciparum in erythrocytes, SYBR Green DNA, 72 h; series mostly up to 28.7 µM
# Procedure, shortened: as §1
# [3] = system: 7G8; experiment: as above; conditions: P. falciparum in erythrocytes, SYBR Green DNA, 72 h; series mostly up to 28.7 µM
# Procedure, shortened: as §1
# [4] = system: AA1029; experiment: as above; conditions: P. falciparum in erythrocytes, SYBR Green DNA, 72 h; series mostly up to 28.7 µM
# Procedure, shortened: as §1
# [5] = system: AS120; experiment: as above; conditions: P. falciparum in erythrocytes, SYBR Green DNA, 72 h; series mostly up to 28.7 µM
# Procedure, shortened: as §1
# [6] = system: ATS189; experiment: as above; conditions: P. falciparum in erythrocytes, SYBR Green DNA, 72 h; series mostly up to 28.7 µM
# Procedure, shortened: as §1
# [7] = system: ATS95; experiment: as above; conditions: P. falciparum in erythrocytes, SYBR Green DNA, 72 h; series mostly up to 28.7 µM
# Procedure, shortened: as §1
# [8] = system: C2A; experiment: as above; conditions: P. falciparum in erythrocytes, SYBR Green DNA, 72 h; series mostly up to 28.7 µM
# Procedure, shortened: as §1
# [9] = system: CP185; experiment: as above; conditions: P. falciparum in erythrocytes, SYBR Green DNA, 72 h; series mostly up to 28.7 µM
# Procedure, shortened: as §1
# [10] = system: CP191; experiment: as above; conditions: P. falciparum in erythrocytes, SYBR Green DNA, 72 h; series mostly up to 28.7 µM
# Procedure, shortened: as §1
# [11] = qHTS drug screen for cell cycle checkpoint inhibitors in PARPi-resistant BRCA-mutant ovarian cancer cell lines. (AID 1963452; calls by dose curve); conditions: PEO1/OlaR viability, CellTiter-Glo luminescence, 96 h, stronger effect = lower value
# Procedure, shortened: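 PEO1, PEO4 and PEO1/OlaR ovarian cancer cells, 600 per well, exposed 96 h at 37C to a dilution series. Viability read by CellTiter-Glo luminescence, normalized to DMSO and empty wells; activity summarized as Z-AUC.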
# [12] = molecular target: Cytochrome P450 2C19 (Homo sapiens) (UniProt P33261); experiment: qHTS for inhibitors of CYP2C19 against the NCATS DSHEA and TCM libraries (AID 1919974); conditions: CYP2C19 enzyme inhibition, luminescence qHTS; series mostly up to 34.1 µM;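 note: luminescence from luciferin released by CYP2C19 oxidation of a pro-luciferin substrate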; note: potency is the fitted concentration of half-maximal effect
# Procedure, shortened: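 Concentration-response screening with isoform-matched pro-luciferin substrates. The CYP reaction was initiated by NADPH regenerating solution and ran 30-45 min in darkness at room temperature.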
# [13] = KB-3-1 P-gp reporter qHTS against the NCATS DSHEA and TCM libraries (AID 1919975); conditions: KB-3-1 parental cells, CellTiter-Glo luminescence viability, 72 h; series mostly up to 26.1 µM
# Procedure, shortened: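 Parental KB-3-1 human cervical adenocarcinoma cells (500 cells/well, DMEM + 10% FBS) were treated with substances for ~72 h at 37C; viability was read by CellTiter-Glo luminescence.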
# [14] = qHTS Counterscreen for compound interference against the NCATS DSHEA and TCM libraries (AID 1919978); conditions: firefly luciferase detection reagent interference, luminescence
# Procedure, shortened: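 D-luciferin (1 uM final) or 100 mM potassium phosphate buffer alone was preincubated 15 min at RT with compounds (19.5 nM to 39.8 uM final). Luciferin detection reagent was then added and luminescence read after 30 min at RT.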
# [15] = Dual reporter qHTS for agonist of Pregnane X Receptor (hPXR) against the NCATS DSHEA and TCM libraries: Fluorescence readout (AID 1920058); conditions: PXR dual reporter cells; series mostly up to 40 µM
# Procedure, shortened: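 Cells were plated at 2000 per well and allowed to attach for 5 h. Test substances were pinned in and incubated roughly 24 h. CellTiter-Fluor was then added and fluorescence measured after 1 h.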
# [16] = molecular target: Nuclear receptor subfamily 1 group I member 2 (Homo sapiens) (UniProt O75469); experiment: Dual reporter qHTS for agonist of Pregnane X Receptor (hPXR) against the NCATS DSHEA and TCM libraries: Luminescence readout (AID 1920059); conditions: hPXR dual reporter cells, luciferase luminescence agonist; series mostly up to 40 µM
# Procedure, shortened: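 hPXR-Luc HepG2 cells, 2000/well in 5% charcoal-stripped FBS medium, attached 5 h, then exposed 24 h at 37C to compounds. Viability by CellTiter-Fluor, then luciferase luminescence with ONE-Glo.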
# [17] = molecular target: Nuclear receptor subfamily 1 group I member 2 (Homo sapiens) (UniProt O75469); experiment: Dual reporter qHTS for antagonist of Pregnane X Receptor (hPXR) against the NCATS DSHEA and TCM libraries: Luminescence Readout (AID 1920060); conditions: hPXR dual reporter cells, luciferase luminescence, antagonist mode; series mostly up to 40 µM;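 note: HepG2 cells carrying hPXR luciferase reporter stimulated with rifampicin at 2 µM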
# Procedure, shortened: (§2)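 Antagonist mode: rifampicin 2 uM final co-added with compounds to hPXR-LucHepG2 cells for 24 h at 37C. Viability by CellTiter-Fluor, Ex/Em 405/540 nm, 1 h; reporter by ONE-Glo luminescence.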
# [18] = Dual reporter qHTS for antagonist of Pregnane X Receptor (hPXR) against the NCATS DSHEA and TCM libraries: Fluorescence Readout (AID 1920061); conditions: PXR dual reporter cells, antagonist mode; series mostly up to 40 µM
# Procedure, shortened: as §2
# [19] = system: CP192; experiment: qHTS profiling for inhibitors of Plasmodium falciparum proliferation (AID 504749); note: nearly all actives have a fitted effect of over 60% in size; conditions: P. falciparum in erythrocytes, SYBR Green DNA, 72 h; series mostly up to 28.7 µM
# Procedure, shortened: as §1
# [20] = molecular target: Cytochrome P450 1A2 (Homo sapiens) (UniProt P05177); experiment: qHTS for inhibitors of CYPIA2 against the NCATS DSHEA and TCM libraries (AID 1919976); conditions: recombinant CYP1A2 enzyme activity, luminescence; series mostly up to 37 µM;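 note: light from luciferin formed by CYP1A2 from a pro-luciferin substrate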
# Procedure, shortened: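 Enzyme and pro-luciferin substrate, or substrate alone as no-enzyme background, are pre-incubated with test samples for 15 min at room temperature. NADPH regeneration system (1x final) initiates a 30-45 min dark reaction; luciferase detection reagent follows before luminescence reading.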
# [21] = measured here: PEO1 parental Z-AUC
# Sequence of Nuclear receptor subfamily 1 group I member 2 (Homo sapiens) (O75469 whole entry, looked up): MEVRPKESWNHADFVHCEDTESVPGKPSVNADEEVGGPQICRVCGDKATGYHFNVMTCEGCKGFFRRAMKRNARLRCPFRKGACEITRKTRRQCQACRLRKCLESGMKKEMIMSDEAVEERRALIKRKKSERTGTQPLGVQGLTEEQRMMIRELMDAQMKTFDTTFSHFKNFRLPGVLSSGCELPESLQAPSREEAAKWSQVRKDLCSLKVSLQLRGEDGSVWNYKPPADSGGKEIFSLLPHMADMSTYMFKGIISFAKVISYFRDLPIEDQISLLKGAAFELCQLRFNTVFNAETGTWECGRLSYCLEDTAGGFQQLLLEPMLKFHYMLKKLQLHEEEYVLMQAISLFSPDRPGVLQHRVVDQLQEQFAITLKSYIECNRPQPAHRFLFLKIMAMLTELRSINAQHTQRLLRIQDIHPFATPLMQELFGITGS
# Sequence of Cytochrome P450 2C19 (Homo sapiens) (P33261 whole entry, looked up, canonical isoform): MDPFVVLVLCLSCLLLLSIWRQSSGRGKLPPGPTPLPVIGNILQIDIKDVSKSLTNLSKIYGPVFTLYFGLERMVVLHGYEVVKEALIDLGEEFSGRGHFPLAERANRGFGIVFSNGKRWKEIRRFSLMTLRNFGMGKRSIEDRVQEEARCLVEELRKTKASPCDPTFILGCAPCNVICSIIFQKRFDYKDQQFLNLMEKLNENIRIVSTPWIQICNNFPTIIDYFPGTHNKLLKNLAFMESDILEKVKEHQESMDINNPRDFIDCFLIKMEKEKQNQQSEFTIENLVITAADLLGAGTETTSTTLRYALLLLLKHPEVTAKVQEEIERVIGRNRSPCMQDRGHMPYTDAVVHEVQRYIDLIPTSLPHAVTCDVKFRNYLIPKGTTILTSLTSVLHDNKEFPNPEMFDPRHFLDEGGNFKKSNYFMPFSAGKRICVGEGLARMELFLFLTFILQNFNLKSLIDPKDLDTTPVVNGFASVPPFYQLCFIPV
# Sequence of Cytochrome P450 1A2 (Homo sapiens) (P05177 whole entry, looked up): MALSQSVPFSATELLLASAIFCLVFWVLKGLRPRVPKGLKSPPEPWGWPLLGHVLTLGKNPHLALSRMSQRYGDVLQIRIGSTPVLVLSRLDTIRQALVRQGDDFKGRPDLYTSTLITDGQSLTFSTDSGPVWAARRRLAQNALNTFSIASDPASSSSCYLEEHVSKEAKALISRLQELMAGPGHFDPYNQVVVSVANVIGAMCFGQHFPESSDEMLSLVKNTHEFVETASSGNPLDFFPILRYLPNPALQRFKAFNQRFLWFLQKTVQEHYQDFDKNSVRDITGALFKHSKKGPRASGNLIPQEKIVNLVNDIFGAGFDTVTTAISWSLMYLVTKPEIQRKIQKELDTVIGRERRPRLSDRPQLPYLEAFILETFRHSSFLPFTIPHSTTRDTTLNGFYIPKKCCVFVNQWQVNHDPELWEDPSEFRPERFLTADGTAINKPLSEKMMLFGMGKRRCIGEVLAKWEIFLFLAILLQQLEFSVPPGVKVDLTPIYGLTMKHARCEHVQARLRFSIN
smiles,measurement,setting,value
CC(=O)OCC(COC(C)=O)OC(C)=O,"activity, negative = inhibition",[1]; parasite line A,4.58% (inactive)
same,"activity, negative = inhibition",[1]; parasite line B,8.38% (inactive)
same,Potency,[2],inactive
same,Potency,[3],inactive
same,Potency,[4],inactive
same,Potency,[5],inactive
same,Potency,[6],inactive
same,Potency,[7],inactive
same,Potency,[8],inactive
same,Potency,[9],inactive
same,outcome,[10],inactive
COc1ccc(-c2cc(=O)c3c(O)cc(O[C@@H]4O[C@H](CO[C@@H]5O[C@@H](C)[C@H](O)[C@@H](O)[C@H]5O)[C@@H](O)[C@H](O)[C@H]4O)cc3o2)cc1O,Z-AUC,[11],1.88 (inactive)
same,Z-AUC,[11]; [21],1.52
same,Z-AUC,[11]; measured here: PEO4 Z-AUC,0.98
O=C(/C=C/c1ccc(O)c(O)c1)O[C@@H]1C[C@@](OC(=O)/C=C/c2ccc(O)c(O)c2)(C(=O)O)C[C@@H](O)[C@@H]1O,Potency,[12],inactive
same,outcome,[13],inactive
same,max response,[14],5.25% (inactive)
same,outcome,[15],inactive
same,outcome,[16],inactive
same,outcome,[17],inactive
same,outcome,[18],inactive
CNCc1ccccc1,"activity, negative = inhibition",[1]; parasite line A,11.1% (inactive)
same,"activity, negative = inhibition",[1]; parasite line B,15.3% (inactive)
same,Potency,[2],inactive
same,Potency,[3],inactive
same,Potency,[4],inactive
same,Potency,[5],inactive
same,Potency,[6],inactive
same,Potency,[7],inactive
same,Potency,[8],inactive
same,Potency,[9],inactive
same,outcome,[10],inactive
same,outcome,[19],inactive
CC(C)=CCC[C@@](C)(O)[C@H]1CC=C(C)CC1,Potency,[12],5.01 µM (active)
same,outcome,[13],inactive
same,outcome,[20],inactive
same,max response,[14],1.71% (inactive)
same,outcome,[15],inactive
same,outcome,[17],inactive
same,outcome,[18],inactive
NC(=O)NC1NC(=O)NC1=O (centres undefined),Potency,[12],inactive
same,outcome,[13],inactive
same,outcome,[20],inactive
same,max response,[14],-2.81% (inactive)
same,outcome,[15],inactive
same,outcome,[16],inactive
same,outcome,[17],inactive
same,outcome,[18],inactive
CCCOC(=O)c1ccc(N)cc1,"activity, negative = inhibition",[1]; parasite line A,-0.392% (inactive)
same,"activity, negative = inhibition",[1]; parasite line B,6.95% (inactive)
same,Potency,[2],inactive
same,Potency,[3],inactive
same,Potency,[4],inactive
same,Potency,[5],inactive
same,Potency,[6],inactive
same,Potency,[7],inactive
same,Potency,[8],inactive
same,Potency,[9],inactive
same,outcome,[10],inactive
same,outcome,[19],inactive
CCCCCC(N)=O,"activity, negative = inhibition",[1]; parasite line A,6.64% (inactive)
same,"activity, negative = inhibition",[1]; parasite line B,8.74% (inactive)
same,Potency,[2],inactive
same,Potency,[3],inactive
same,Potency,[4],inactive
same,Potency,[5],inactive
same,Potency,[6],inactive
same,Potency,[7],inactive
same,Potency,[8],inactive
same,Potency,[9],inactive
same,outcome,[10],inactive
same,outcome,[19],inactive
OC[C@@H](O)[C@@H](O)[C@H](O)[C@H](O)CO,Z-AUC,[11],-0.605 (inactive)
same,Z-AUC,[11]; [21],-0.476
same,Z-AUC,[11]; measured here: PEO4 Z-AUC,-0.786
same,"activity, negative = inhibition",[1]; parasite line A,7.85% (inactive)
same,"activity, negative = inhibition",[1]; parasite line B,7.16% (inactive)
same,Potency,[2],inactive
same,Potency,[3],inactive
same,Potency,[4],inactive
same,Potency,[5],inactive
same,Potency,[6],inactive
same,Potency,[7],inactive
same,Potency,[8],inactive
same,Potency,[9],inactive
same,outcome,[10],inactive
same,outcome,[19],inactive
CC(N)CCCC(C)(C)O (centres undefined),"activity, negative = inhibition",[1]; parasite line A,12.5% (inactive)
same,"activity, negative = inhibition",[1]; parasite line B,-7.47% (inactive)
same,Potency,[2],inactive
same,Potency,[3],inactive
same,Potency,[4],inactive
same,Potency,[5],inactive
same,Potency,[6],inactive
same,Potency,[7],inactive
same,Potency,[8],inactive
same,Potency,[9],inactive
same,outcome,[10],inactive
same,outcome,[19],inactive
Cc1cc(C)nc(NS(=O)(=O)c2ccc(N)cc2)n1,"activity, negative = inhibition",[1]; parasite line A,7.93% (inactive)
same,"activity, negative = inhibition",[1]; parasite line B,10.9% (inactive)
same,Potency,[2],inactive
same,Potency,[3],inactive
same,Potency,[4],inactive
same,Potency,[5],inactive
same,Potency,[6],inactive
same,Potency,[7],inactive
same,Potency,[8],inactive
same,Potency,[9],inactive
same,outcome,[10],inactive
same,outcome,[19],inactive
OCCN1C[C@H](O)[C@@H](O)[C@H](O)[C@H]1CO,Z-AUC,[11],0.928 (inactive)
same,Z-AUC,[11]; [21],0.927
same,Z-AUC,[11]; measured here: PEO4 Z-AUC,1.11

# Source: PubChem BioAssay (NCATS)
